Assay outcomes deposited in PubChem BioAssay by National Center for Advancing Translational Sciences (NCATS).
Sampled rows, rich in hits. Any-hit rate of the full collection: about 11%.
Vaccinia mCherry = inhibitors of vaccinia virus infection (mCherry reporter signal). Potency, µM (series often up to 36.5 µM), actives largely listed as inhibitors. Vaccinia virus mCherry reporter infection, fluorescence. 0.63% of 310,000 active; calls by dose curve; tested in A549 cells; also: nearly all actives have a fitted effect of over 35% in size
VACV Venus inh = inhibitors of vaccinia virus (Venus reporter) | AID 720580 | Vaccinia virus Venus reporter expression, fluorescence | Potency, µM (top dose mostly 36.5 µM), usual class: inhibitors | 0.46% of 330,000 active; calls by dose curve; tested in A549 cells; also: nearly all actives have a fitted effect of over 30% in size
NS1 inh = influenza NS1 inhibition; Potency, µM (titrated, usually from 46.1 µM); 0.4% of 270,000 active; AID 2326; calls by dose curve; also: actives are rising curves; nearly all actives have a fitted effect of over 50% in size
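Compounds were scored for reversing the slow growth caused by influenza A NS1 in S. cerevisiae, measured by optical density at 600 nm. Assay medium contained 2% galactose at pH 6.0; NS1-free yeast of the same strain were the positive control.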
Pf growth 48h = inhibits P. falciparum growth in the first generation, 48 h; P. falciparum luciferase growth in erythrocytes, 48 h; Potency, µM (highest dose often 28.7 µM), hits mostly inhibitors; 5.9% of 310,000 active
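Here the parasites carry a stable luciferase gene and grow inside erythrocytes in Albumax-based RPMI medium with compound for one erythrocytic cycle. Activity is scored as loss of luminescent signal.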
Pf growth 96h = inhibits malaria parasite growth, 96 h; 6.9% of 320,000 active; AID 504834; Potency, µM (doses to about 28.7 µM), actives largely listed as inhibitors; P. falciparum luciferase reporter growth, 96 h
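Readout is luminescence from an integrated firefly luciferase in P. falciparum. Red cells, 2% hematocrit and 0.05% parasitemia final, were cultured with compound through two parasite generations (96 hours) at 37 C, 5% CO2.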
HCV inh = inhibitors of hepatitis C virus infection; Huh7.5.1 HCVcc-Cre infection, luciferase reporter, 44 h; Potency, µM (doses to about 41.8 µM), hits mostly inhibitors; 3.4% of 340,000 active; AID 651820
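Cells seeded at 1,000/well and cultured 4 h, then compounds added followed by HCVcc-Cre virus (~0.5 moi). After 44 h further culture, luciferase substrate was added, plates held 15 min at room temperature, and luminescence read for 15 sec.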
Numbers stand for hits; - = inactive; ? = inconclusive; . = no result given; ! = not active in a repeat; [ ] = remark or other dose. Unless noted, calls follow the shape of the dose curve; as a rule, active = well fitted inhibition curve with a large enough effect; inconclusive = small, poorly fitted or top-dose-only effect, or another doubt; inactive = no such curve, though single readings can be large or run the other way.

SMILES | Vaccinia mCherry | VACV Venus inh | NS1 inh | Pf growth 48h | Pf growth 96h | HCV inh
COc1ccc(CNC(=O)Cn2nc(C(F)(F)F)cc2C)cc1 | - | - | - | - | 13µM | -
CC1(C)CC2(CC(c3ccc(F)cc3)c3ccc(O)cc3O2)NC(=S)N1 (configuration not stated) | . | . | - | 2.3µM | - | -
CCOC(=O)C1=NNC(C(=O)c2ccc(C)cc2)C1c1ccc(C)cc1 (configuration not stated) | - | - | - | 10µM | - | -
COc1ccc(C2Nc3ccccc3C(=O)N2Cc2ccco2)cc1COc1ccc([N+](=O)[O-])cc1 (configuration not stated) | . | ? | - | ? | 5.9µM | ?
O=C1c2ccccc2CCC12N=NCC2c1ccc(Br)cc1 (configuration not stated) | . | . | - | . | 2.3µM | -
COc1ccc(C2CC(c3cccs3)=NN2C(=O)CSc2nc(=O)n3cc(C)ccc3n2)cc1 (configuration not stated) | - | - | . | 10.4µM | 8.28µM | ?
C=CS(=O)(=O)N(Cc1ccc(Cl)c(Cl)c1)C[C@@H](O)CO | 0.282µM | 0.0501µM | . | . | . | 14.1µM
CCc1nc2nc(C)c(NS(=O)(=O)c3ccc(F)c(C)c3)c(=O)n2[nH]1 | - | - | . | . | . | .
Cc1ccc(NC(=O)C2CCCN(C(=O)c3ccc(Cl)cc3)C2)cc1S(=O)(=O)N1CCOCC1 (configuration not stated) | - | - | . | ? | 7.38µM | 3.98µM
CC1CCN(C(=O)c2[nH]cnc2C(=O)N[C@@H](C)C(=O)OCc2ccccc2)CC1 | - | - | - | - | - | 3.5µM
COc1cccc(CNc2nc3cc(C(C)=C(C)C)sc3c(=O)n2C)c1 | - | - | . | . | . | .
Cc1cc(NC(=O)CSc2ccc3nnc(-c4ccccc4)n3n2)no1 | . | . | - | 2.6µM | - | -
O=C(OC1CCOC1=O)C1CCN(S(=O)(=O)c2ccc(Cl)c(C(F)(F)F)c2)CC1 (configuration not stated) | - | - | . | - | - | -
Cc1ccc(NC(=S)NC2CCN(Cc3ccccc3)CC2)cc1C | - | ? | . | ? | ? | 11µM
CCc1nn(CCCC(=O)NCc2ccc(OC(C)C)cc2)c(=O)c2cc3occc3n12 | - | ? | - | - | - | 8.91µM
CCOCCCNC(=O)c1cn(C)c2ccc(S(=O)(=O)N3CCCC3)cc2c1=O | . | . | - | - | 6.57µM | -
CC12CCC3C(CCC4(O)CC(O)CCC34C=O)C1(O)CCC2C1=CC(=O)OC1 (configuration not stated) | ? | 1µM | . | . | . | ?
CCN(CC)S(=O)(=O)c1ccc(Cl)c(C(=O)NC2CCN(Cc3ccccc3)CC2)c1 | . | . | - | ? | - | ?
COc1nc(-c2ccccc2)cc(-c2ccc(OC)c(OC)c2)n1 | . | . | - | - | - | 1.8µM
Cc1cc(C)n(CCc2nc3c4ccccc4n(CC#N)c(=O)n3n2)n1 | . | . | - | . | . | -
COc1cc(S(=O)(=O)NCCCN2CCOCC2)ccc1Cl | - | - | - | - | . | -
CCN1CCN(S(=O)(=O)c2ccc(Cl)c(C(=O)N(CC)CC(=O)Nc3ccc(OC)cc3)c2)CC1 | . | . | - | - | 13µM | -
Cc1ccc(S(=O)(=O)Nc2nc3ccc(N)cc3s2)cc1 | - | - | - | - | - | -
Cn1c(-c2ccccc2Br)n[nH]c1=S | . | - | . | . | . | -
Nc1nc2c(c(=O)[nH]1)N(C=O)[C@H](CNc1ccc(C(=O)N[C@@H](CCC(=O)O)C(=O)O)cc1)CN2 | . | . | . | - | - | .
SMILES | Vaccinia mCherry | VACV Venus inh | NS1 inh | Pf growth 48h | Pf growth 96h | HCV inh
C/C(=N\NC(=O)c1cc(-c2ccncc2)nc2ccccc12)c1ccc(OC(F)F)cc1 | - | - | . | - | 3.3µM | -
COc1ccc2ccccc2c1/C=N/NC(=O)c1ccccc1F | - | - | - | - | ? | ?
CC(C)(C)NC[C@H](O)COc1nsnc1N1CCOCC1 | - | - | - | 2.39µM! | 0.675µM! | -
COc1cc(CNCCSc2nnnn2C)cc(Br)c1OCc1ccccc1 | . | . | - | ? | -[5.75 µM] | ?
CC(C)C[C@H](NC(=O)c1nc[nH]c1C(=O)N[C@@H](CC(C)C)C(=O)OC(C)(C)C)C(=O)OCc1ccccc1 | - | - | - | ? | ? | -[8.37 µM]
Cc1cnn(-c2cc(N/N=C/c3cccc(F)c3)ncn2)c1 | - | - | - | - | 1.9µM | -
CC(=O)c1cn(CC(=O)Nc2ccccc2F)c2ccccc12 | - | - | - | - | - | 11.2µM
Cc1cc(Cl)c2oc(C(=O)N3CCN(c4ccncc4)CC3)c(C)c2c1 | - | ? | . | . | . | 1.3µM
COC(=O)[C@]12CCCCC=C1N(Cc1cccc3ccccc13)C(=O)[C@H](CC(=O)NCc1cccc3ccccc13)C2 | - | - | . | . | . | .
COCCNc1nc(SC)nc2sc3c(c12)CCN(C)C3 | . | . | - | - | ? | -
CC1=NN(c2ccccc2)C(=O)/C1=C/c1cn(C)c2ccccc12 | - | - | - | ? | 7.38µM | -
CCN1C(=NCC2CC2)N[C@@H](c2ccccc2)C(C(=O)OC)=C1C | - | - | - | - | - | -
Cc1ccc2nc(-c3ccccn3)oc2c1 | - | - | - | - | . | -
CCOC(=O)CCCNC(=O)COC(=O)c1cc2ccccc2cc1O | - | - | - | . | - | -
Cc1ccccc1OCC(=O)N/N=C/c1c(C)nn(-c2ccccc2)c1Cl | . | . | - | - | - | ?
NNc1nc2cccnc2n(CCNc2ncc(C(F)(F)F)cc2Cl)c1=O | - | - | . | ? | 12µM | -
COCCN(C(=O)COC(=O)C(c1ccccc1)c1ccccc1)c1c(N)n(Cc2ccccc2)c(=O)[nH]c1=O | - | - | . | 10µM | 7.4µM | -
O=C(N/N=C/c1ccccn1)c1ccc(Cl)cc1 | 3.2µM | - | - | 15µM | - | -
ClCCN(CCCl)c1ccc(-n2cnc3c(Cl)ncnc32)cc1 | - | - | . | . | . | 13µM
Cc1c(Cl)cccc1NC(=O)COC(=O)CCc1nc2ccccc2n1-c1ccccc1 | - | - | - | - | - | ?
COc1ccc(C(=O)CSc2n[nH]c(-c3ccco3)n2)cc1 | . | . | - | - | 1.2µM | -
CC(C)CNS(=O)(=O)c1ccccc1C(=O)N1CCCCC1 | . | . | - | - | - | -
CCOC(=O)c1c(/N=C/N(C)C)sc(/C=N/Nc2ccccc2)c1-c1ccc(Cl)cc1 | . | . | - | 13µM | 3.3µM | ?
COCCNC(=O)C(c1ccc(O)cc1)N(Cc1ccco1)C(=O)CCC(=O)Nc1ccccn1 (configuration not stated) | - | - | - | - | - | -
Cc1nc2nc[nH]n2c(=O)c1CCC(=O)Nc1ccc(F)cc1 | - | - | . | . | . | .
SMILES | Vaccinia mCherry | VACV Venus inh | NS1 inh | Pf growth 48h | Pf growth 96h | HCV inh
Cc1cc(C)cc(N2C(=O)NC(=O)/C(=C\c3cc(C)n(C)c3C)C2=O)c1 | - | - | - | - | - | -
OCCN1CCN(c2nc(N3CCCCC3)nc(N3CCCCC3)n2)CC1 | . | . | - | 10.4µM | - | -
O=C1S/C(=C\c2ccc(N3CCOCC3)o2)C(=O)N1c1ccccc1 | - | - | . | - | - | 31.6µM
Cc1cc(/C=N/n2cnnc2)c(C)n1-c1ccc(OCc2ccccc2F)cc1 | - | ? | - | ? | - | ?
Cc1cc2c(c(=O)n1Cc1ccccc1)C1O[C@](c3ccsc3)(Cc3cc(C#N)ccc31)O2 | . | . | - | 1.7µM | -[5.75 µM] | .
COc1ccccc1Nc1nc(NCC2CCCO2)c2ccccc2n1 (configuration not stated) | - | - | - | ? | 1µM | 10µM
COCCNC(=O)c1ccc2c(c1)N(Cc1cccc(Cl)c1)C(=O)c1ccccc1S2=O (configuration not stated) | - | - | . | . | . | .
CC1CN(CC(=O)c2c(N)n(Cc3ccccc3)c(=O)n(C)c2=O)CC(C)O1 (configuration not stated) | . | . | - | - | . | -
